# Source: PubChem (National Center for Advancing Translational Sciences (NCATS))
# RORgamma inh = qHTS for inhibitors of ROR gamma transcriptional activity; Nuclear receptor ROR-gamma (Mus musculus), P51450; Drosophila S2 Gal4-RORgamma UAS-luciferase reporter, 20 h; Potency, µM (doses to about 53.6 µM), without a hit: at the highest dose activity change, negative = inhibition, most hits filed as inhibitors; 310,000 tested, 5.4% active; AID 2551, 2010; note: % is set by controls: 0 for no effect and ±100 for the full control effect; nearly all actives have a fitted effect of over 60% in size
# Target sequence (P51450 whole entry, looked up, the tested form may be a part): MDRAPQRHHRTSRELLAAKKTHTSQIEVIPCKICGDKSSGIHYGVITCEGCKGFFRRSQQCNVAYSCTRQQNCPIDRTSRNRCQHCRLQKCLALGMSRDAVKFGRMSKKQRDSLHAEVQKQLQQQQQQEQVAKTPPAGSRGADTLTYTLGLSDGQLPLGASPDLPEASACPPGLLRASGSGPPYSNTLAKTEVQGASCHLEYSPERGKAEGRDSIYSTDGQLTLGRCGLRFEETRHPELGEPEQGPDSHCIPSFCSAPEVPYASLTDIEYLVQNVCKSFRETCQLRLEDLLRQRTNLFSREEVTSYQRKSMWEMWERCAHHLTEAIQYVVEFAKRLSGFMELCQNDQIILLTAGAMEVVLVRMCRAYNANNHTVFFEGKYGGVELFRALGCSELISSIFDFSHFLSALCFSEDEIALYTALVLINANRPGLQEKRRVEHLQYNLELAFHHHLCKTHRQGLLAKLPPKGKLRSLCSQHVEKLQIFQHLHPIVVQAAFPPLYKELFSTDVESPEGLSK
#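 Drosophila S2 cells stably expressing Gal4-DBD/mouse RORγ fusion under metallothionein promoter plus UAS-luciferase; compound 1 h, then 700 uM CuSO4 induction for 20 h at ambient temperature; inhibition read as reduced luminescence.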
# MCF10A rereplic = A quantitative high throughput screen for small molecules that induce DNA re-replication in MCF 10a normal breast cells; AID 624296, 2012; 350,000 tested, 2.9% active; MCF 10A DNA re-replication, Hoechst nuclear intensity, 48 h; Potency, µM (doses to about 46.1 µM), inactives show at the top dose activity, positive = re-replication, most hits filed as activators; note: % of control where 0% means no effect; nearly all actives have a fitted effect of over 50% in size
# SW480 rereplic = A quantitative high throughput screen for small molecules that induce DNA re-replication in SW480 colon adenocarcinoma cells | SW480 DNA re-replication, Hoechst DNA content imaging, 48 h | Potency, µM (titrated, usually from 46.1 µM), for the others: at the top dose re-replication activation, actives largely listed as activators | 340,000 tested, 1.8% active | AID 624297, 2012; note: % of control where 0% means no effect; nearly all actives have a fitted effect of over 55% in size
#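 DNA re-replication was detected as more nuclei of elevated Hoechst intensity after 48 hr exposure to compound (23 nL pinned per well of 250 cells).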
# VP16 counter = VP16 counterscreen qHTS for inhibitors of ROR gamma transcriptional activity; 310,000 tested, 3.5% active; Drosophila S2 Gal4-VP16 UAS-luciferase, luminescence, 20 h; Potency, µM (doses to about 53.6 µM), for the others: at the top dose activity, negative = inhibition, most hits filed as inhibitors; AID 2546, 2010;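 note: Gal4-VP16 expression switched on by copper sulfate through the metallothionein promoter; % is set by controls: 0 for no effect and ±100 for the full control effect; nearly all actives have a fitted effect of over 50% in size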
# ELG1 repair inh = qHTS screen for small molecules that inhibit ELG1-dependent DNA repair in human embryonic kidney (HEK293T) cells expressing luciferase-tagged ELG1; HEK293T ELG1-luciferase reporter, luminescence, 16 h; DNA damage induced by 5-fluorouridine; Potency, µM (top dose mostly 46.1 µM), inactives show at the highest dose activity change, negative = inhibition, usual class: inhibitors; 330,000 tested, 2.3% active; AID 504467, 2011; note: % is set by controls: 0 for no effect and ±100 for the full control effect; nearly all actives have a fitted effect of over 55% in size
#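 Reporter activity after DNA damage by 5-fluorouridine is monitored. Compound-treated cells incubate 16 hr at 37 °C, then ONE-Glo is added for 30 min before luminescence reading.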
# * hit, by the source's call; ? = inconclusive; . = not tested or not shown; [ ] = remark or other dose. Compounds with a hit are over-represented: about 10% of the library has one in this group of screens. Calls come from the whole dose curve; as a rule, active = well fitted curve in the direction sought with a large enough effect; inconclusive = small, poorly fitted or top-dose-only effect, or another doubt; inactive = no such curve, though single readings can be large; an effect the other way counts as inactive or inconclusive. Potency is the fitted concentration of half-maximal effect.
SMILES,RORgamma inh,MCF10A rereplic,SW480 rereplic,VP16 counter,ELG1 repair inh
CCCCOC(=O)c1cccnc1,10%,4%,-10%,8%,-2%
Cc1ccccc1Cn1ccc(NC(=O)c2cnn3c(C(F)(F)F)cc(-c4ccco4)nc23)n1,6%,?,-5%,-2%,7.9µM*
Cc1ccccc1NC(=O)CSc1nnc(-c2ccccc2)n1-c1ccccc1,13%,0%,6%,0%,2%
Cc1nc2c(-c3ccccc3)c(C)[nH]n2c(=O)c1Cc1ccccc1,2.8µM*,?,?,7.1µM*,?
CN(CCOc1ccccc1)C(=O)C1CCC(=O)N(CCc2ccc(Cl)cc2)C1 (centres undefined),?,-8%,-4%,23%,?
CCOC(=O)Cc1ccc(NC(=O)c2ccc(C(C)(C)C)cc2)cc1,0.2µM*,2%[9.22 µM],-19%,?,18µM*
Cc1cc(Sc2nnc(N)s2)c2ccccc2n1,7.9µM*,?,0%,11µM*,0%
CC(=O)N/C(=N\OCc1ccc(Br)cc1)c1nonc1NC(C)=O,42%,3%,0%,5%,?
CCOC(=O)C1=C(C(F)(F)F)Nc2ncnn2C1c1ccc(OC)cc1OC (centres undefined),-33%,5%,11%,2%,0%
NC(=O)c1ccc(/C=N/O)[n+](Cc2ccccc2)c1,14%,7%,0%,3%,3%
CC(CN1C(C)CCCC1C)OC(=O)c1ccccc1Br (centres undefined),-33%,11%,-6%,4%,0%
CC1CCc2nc(/C(C#N)=C/c3ccncc3)sc2C1 (centres undefined),14%,?,7.3µM*,-14%,?
O=C(NNC1=C(C(=O)C(F)(F)F)CCC1)c1cccnc1,7.1µM*,21%,-5%,11µM*,-16%
O=C(Nc1ccc(N2CCOCC2)c(Cl)c1)c1cc2ccccc2o1,27%,13µM*,3%[9.22 µM],8%,?
CC(C(=O)Nc1ccc2c(c1)OCO2)n1cnc2c1c(=O)n(C)c(=O)n2C (centres undefined),.,5%,-8%,.,29%
Cc1cc(O)ccc1N=Cc1c(C(F)(F)F)[nH][nH]c1=O,11µM*,?,-112%,?,?
CCOCCCNC(=O)C(NC(=O)Cc1cccs1)c1ccc(Cl)cc1 (centres undefined),?,2%,1%,13µM*,2%
COc1ccccc1NC(=O)Cn1cnc2sc(C(=O)Nc3cc(OC)c(OC)c(OC)c3)c(C)c2c1=O,-4%,10%,-16%,-4%,8.2µM*
Cc1cc2ncc(-c3cccc(Cl)c3)cn2n1,10%,9%,-6%,12%,?
CCOC(=O)C1(CCCc2ccccc2)CCN(C(=O)Cn2nc(C)nc2C)CC1,29%,1%,5%,-4%,-10%
CCOC(=O)c1c(C)nc2sc(C(N)=O)c(N)c2c1-c1ccc(OC)cc1,-38%,9%,2%,-1%,13µM*
C=CCn1c(Cc2c[nH]c3ccccc23)n[nH]c1=S,0%[10 µM],1%,10%,-27%,?
Cc1cc(Cl)ccc1NC(=S)NCc1ccco1,?,0%,-4%,10µM*,-12%
Cc1ccc(C(=O)Nc2cccc(C(=O)NC3CCCCC3)c2)cc1,.,0%,5%,.,.
COc1ccc(/C=C/C(=O)Oc2cc(O)cc(O)c2)cc1,-16%,?,-1%,?,-13%
Nc1ccc2c(c1)C(=NO)c1cc([N+](=O)[O-])ccc1-2,.,11%,10µM*,.,.
O=C(NC1CCCCC1)C(c1cccnc1)N(CCc1ccccc1)C(=O)Cc1cccs1 (centres undefined),24%,2%,2%,-16%,-7%
COc1ccc(OC)c(S(=O)(=O)N2CCN3CCCC3C2)c1 (centres undefined),1%,6%,?,0%,5%
